The values below come from ChEMBL document CHEMBL4808148, “HDAC6 screening dataset using tau-based substrate in an enzymatic assay yields selective inhibitors and activators” (2021).

The test deals with T1, Protein deacetylase HDAC6 (Homo sapiens) (UniProt Q9UBN7).
T1 sequence (whole entry): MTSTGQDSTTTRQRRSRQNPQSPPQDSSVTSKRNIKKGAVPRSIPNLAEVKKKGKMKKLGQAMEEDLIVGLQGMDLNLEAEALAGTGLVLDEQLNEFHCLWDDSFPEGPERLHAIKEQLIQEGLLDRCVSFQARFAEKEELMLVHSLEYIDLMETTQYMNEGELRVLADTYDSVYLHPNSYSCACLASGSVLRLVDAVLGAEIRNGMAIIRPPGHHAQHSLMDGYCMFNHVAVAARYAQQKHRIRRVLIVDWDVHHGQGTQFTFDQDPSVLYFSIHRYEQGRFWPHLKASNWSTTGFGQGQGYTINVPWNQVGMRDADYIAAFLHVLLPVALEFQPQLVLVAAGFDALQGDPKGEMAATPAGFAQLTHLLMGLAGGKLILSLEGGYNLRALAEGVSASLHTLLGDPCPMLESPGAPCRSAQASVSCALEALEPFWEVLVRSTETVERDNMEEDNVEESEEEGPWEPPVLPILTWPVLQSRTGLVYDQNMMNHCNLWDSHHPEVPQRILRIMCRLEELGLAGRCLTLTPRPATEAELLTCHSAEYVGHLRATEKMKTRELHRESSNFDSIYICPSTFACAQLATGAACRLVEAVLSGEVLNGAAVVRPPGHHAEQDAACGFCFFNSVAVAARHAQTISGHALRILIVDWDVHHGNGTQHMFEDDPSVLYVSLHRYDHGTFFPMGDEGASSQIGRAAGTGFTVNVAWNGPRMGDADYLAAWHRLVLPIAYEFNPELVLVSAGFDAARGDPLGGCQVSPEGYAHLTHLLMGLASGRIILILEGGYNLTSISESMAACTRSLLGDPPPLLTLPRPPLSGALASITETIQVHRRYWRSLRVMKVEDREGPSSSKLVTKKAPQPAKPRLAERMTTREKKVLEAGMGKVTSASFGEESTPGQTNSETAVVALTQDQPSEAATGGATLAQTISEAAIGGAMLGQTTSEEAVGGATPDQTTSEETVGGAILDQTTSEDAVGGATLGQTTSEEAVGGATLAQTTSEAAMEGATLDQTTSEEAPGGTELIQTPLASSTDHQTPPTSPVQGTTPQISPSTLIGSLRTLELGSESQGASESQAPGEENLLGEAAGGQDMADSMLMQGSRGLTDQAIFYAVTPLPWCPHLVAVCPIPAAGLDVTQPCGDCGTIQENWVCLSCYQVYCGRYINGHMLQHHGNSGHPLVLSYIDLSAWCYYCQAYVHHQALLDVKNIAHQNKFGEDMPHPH
The settings on record: at 10 µM.

The campaign covered roughly 5,600 compounds. About 390 (7%) showed an effect of 50% or more. The sample as a whole holds a higher share of strong results than the screen did.

Regarding `Cc1ccc(NC(=O)c2cccc(N(C)C)c2)cc1NC(=O)c1ccc(O)cc1`, the inhibition was found to be 80.4%. To `O=C(O)Cc1ccc(-c2ccccc2)cc1` belongs 10.6%; to `Cn1c(-c2ccccc2)nnc1S(C)(=O)=O`, 36%. Take `CN1CCC(COc2cnc(-c3cccc(Cn4nc(-c5cccc(C#N)c5)ccc4=O)c3)nc2)CC1`: the inhibition is 17.5%. For the compound `CCCn1c(=O)c2nc(-c3ccccc3)[nH]c2n(CCC)c1=O`, the inhibition was -5.2%. For the compound `N[C@@]1(C(=O)O)CC[C@H]2[C@H](C(=O)O)[C@H]21`, the inhibition worked out at 5.51%.

Take `Nc1[nH]cnc2ncnc1-2`: the inhibition stood at -1.89%. Regarding `O=[N+]([O-])c1c(Nc2cc(F)cc(Cl)c2)ccc2nonc12`, the inhibition is 22.6%. With `C=CC(=O)c1ccc2ccccc2c1`, the inhibition came to 20.7%.

For the compound `CN1[C@@H]2CC[C@H]1C[C@@H](OC(=O)c1c[nH]c3ccccc13)C2.CN1[C@@H]2CC[C@H]1C[C@H](OC(=O)c1c[nH]c3ccccc13)C2`, the inhibition turned out to be 2.5%.

As to `CCOC(=O)[C@H](CCc1ccccc1)N[C@@H](C)C(=O)N1[C@H](C(=O)O)C[C@H]2CCCC[C@@H]21`, the inhibition is 3.93%. The figure for `CCOC(=O)c1ccc(OCCC2CCN(c3ccc(C)nn3)CC2)cc1` is 19.2%; for `CN(C)CCN(Cc1cccs1)c1ccccn1` it is 11.5%. On to `NC(=O)c1sc(-c2ccsc2)cc1N`, for which the inhibition is 101%.

As to `COc1ccc(C(=O)NCc2cccnc2)cc1C(=O)NCc1cccnc1`, the inhibition came to 11.5%. With `CN1CCN(CCc2ccc(Cl)c(Cl)c2)CC1`, the inhibition is 0.9%. Turning to `Oc1nc(O)c2cn[nH]c2n1`, the inhibition was 9.68%. Consider `CCCCC[C@H](O)/C=C/[C@@H]1[C@H]2C/C(=C/CCCC(=O)O)O[C@H]2C[C@H]1O`, for which the inhibition worked out at 10.8%.

In the case of `CC(C(=O)O)c1ccc(C(=O)c2ccccc2)s1` (centres undefined), the inhibition turned out to be 41.6%. With `CN1C(=O)C(F)=C[C@]2(C)[C@H]3CC[C@]4(C)[C@@H](C(=O)NCc5nc6cccnc6[nH]5)CC[C@H]4[C@@H]3CC[C@@H]12`, the inhibition was -0.34%.

Regarding `O=C(O)C(O)Cc1ccc(O)c(O)c1` (centres undefined), the inhibition was 15.4%. In the case of `Cc1cc(NC(=O)Nc2ccc(N(C)C)cc2)c2cc(F)cc(F)c2n1`, the inhibition was found to be 9.39%. With `COC(=O)[C@H](NC(=O)c1cc(-c2ccccc2)nc2ccccc12)c1ccccc1`, the inhibition came out at 30.8%. To `Cc1cc(C)c(S(=O)(=O)Nc2cccc(C(F)(F)F)c2)c(C)c1` belongs 97.6%.

As to `COc1cc2c(cc1OCCCN1CCCC1)N=C(N)C21CCC1`, the inhibition was -4.1%. On to `O=c1oc2cc(O)ccc2s1`, for which the inhibition was 15.3%. With `COc1cc(C[C@H]2c3cc(OC)c(OC)cc3CCN2C)c(Oc2cc3c(cc2OC)-c2c(OC)c(OC)cc4c2[C@H](C3)N(C)CC4)cc1OC`, the inhibition was 33.6%.

Turning to `CC#CCC(C)[C@H](O)/C=C/[C@@H]1[C@H]2C/C(=C/CCCC(=O)O)C[C@H]2C[C@H]1O` (some centres undefined), the inhibition is -9.51%. To `O=S(=O)(O)c1ccc2[nH]c(-c3ccccc3)nc2c1` belongs 84.1%.

As to `O=C1Cc2c([nH]c3ccc(Br)cc23)-c2ccccc2N1`, the inhibition came out at 89.3%. Regarding `CNc1nc(NCc2ccc(NS(C)(=O)=O)cc2Cl)cc(-c2ccccn2)n1`, the inhibition was determined as 13.6%. In the case of `CNNCc1ccc(C(=O)NC(C)C)cc1`, the inhibition is 4.33%. For `Cc1noc2c1-c1ccccc1C(c1ccc(Cl)cc1)=N[C@H]2CC(N)=O`, the inhibition stood at 43.6%. As to `CO[C@H]1CC[C@@H](C(=O)c2ccc3nc4c(cc3c2)CCCO4)CC1`, the inhibition worked out at 61%.

Regarding `O=C1c2ccccc2C(=O)C1c1ccc(Br)cc1`, the inhibition came to 95.5%. To `CCc1cn([C@H]2C[C@H](O)[C@@H](CO)O2)c(=O)[nH]c1=O` belongs -6.76%. In the case of `Fc1ccc(CN2CCC(Nc3ccc(C(F)(F)F)nn3)CC2)cc1F`, the inhibition came to 20.4%. Take `C[C@@H](c1nc(-c2ccc(C#N)cc2)cs1)[C@](O)(Cn1cncn1)c1cc(F)ccc1F`: the inhibition worked out at 13.7%. As for `O=C(O)c1cccc(-c2noc(-c3ccccc3F)n2)c1`, the inhibition was 105%. To `COc1cc2ncnc(Nc3cccc(Br)c3)c2cc1OC` belongs 16.9%.

Consider `Cc1ccsc1C(=CCCN1CCC[C@@H](C(=O)O)C1)c1sccc1C`, for which the inhibition was found to be 20.9%. Turning to `COc1ccc(-c2nc3cc(C4=NNC(=O)CC4C)ccc3[nH]2)cc1` (centres undefined), the inhibition worked out at 87.1%. To `Nc1ccc(C(=O)NCC(=O)O)cc1` belongs 6.74%. Regarding `O=C1C[C@@H](c2ccccc2)Oc2cc(O)cc(O)c21`, the inhibition is 50.7%. Take `C#Cc1cnc2nc(O)n(C(CC)CC)c2n1`: the inhibition was -6.31%. For `CCCCCCCCNC(=O)/C(C#N)=C/c1cn(CCCN(C)C)c2ccccc12`, the inhibition was determined as 7.03%. With `O=C(O)CNC(=O)c1nc(Cl)c2ccccc2c1O`, the inhibition is -6.14%.

Turning to `c1ccc(-c2nc(CN3CCN(c4ncccn4)CC3)c[nH]2)cc1`, the inhibition came to -4.48%. For `Cc1cc(C)c2nc(-c3ccccn3)cc(C(=O)Nc3ccc(S(=O)(=O)Nc4onc(C)c4C)cc3)c2c1`, the inhibition was -6.66%. `COc1cc(NC(=O)c2ccc(-c3ccc(Cl)cc3)o2)cc(OC)c1`: the inhibition is 1.11%. Regarding `O=C1c2c(O)cccc2Cc2cccc(O)c21`, the inhibition came out at 3.84%. The figure for `O=C(CCCCCN1C(=O)c2cccc3cccc(c23)C1=O)NO` is 100%; for `Cc1cccc(/C=N/Nc2cc(N3CCOCC3)nc(OCCc3ccccn3)n2)c1` it is 1.14%; for `CN(C)CCN1C(=O)c2cccc3cc(N)cc(c23)C1=O` it is 24.8%.

A word on the inhibition: it is the change of the read-out against control, counted positive when it falls.
